Results as given in PubChem BioAssay (NCI).
This is part of a sample that, as a whole, favours compounds with a hit. Of some 83,000 tested, about 20% had one in any assay.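 Testing used 96-well plates and a 48-hour single-concentration exposure. Example: -40 means 40% of the starting cells died.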 Values without a mark were called inactive. Calls of active or inactive are those of the source. The calls were made as follows: active = growth percent below 10; inactive = the rest.

test system: HL-60(TB) leukemia; assay: NCI-60 one-dose screen, 48 h (100 = growth as untreated, 0 = no growth, -100 = all killed); conditions: 10 µM unless noted

| Structure (SMILES) | growth |
| --- | --- |
| O=C(N=c1n(-c2ccccc2)nc2n1CCN2C1=NCCN1C(=O)c1ccc(Cl)cc1)c1ccc(Cl)cc1 | 51.2% |
| CN(C)CCNC(=O)c1cccn2c(=O)c3cc4ccccc4cc3nc12 | -38.5% (active) |
| CCOC(=O)c1ccc(N2C(=O)C(Cl)(c3ccccc3)C2c2ccco2)cc1 (configuration not stated) | 66% |
| N#Cc1cnc2ccc(NCc3cnc[nH]3)cc2c1Nc1ccc(F)c(Cl)c1 | 79.4% |
| CN1CCCN(C(c2ccccc2)c2ccc(Br)cc2)CC1 (configuration not stated) | 110% |
| CCCCCCC(C)N(CC(C)(C)O)C(=O)c1ccc([N+](=O)[O-])cc1 (configuration not stated) | 95.7% |
| CCOc1cccc(C2CC(=O)Nc3cc4c(cc32)OCO4)c1 (configuration not stated) | 90.7% |
| CC(=O)c1sc2sc(C(C)=O)c(C)c2c1C | 90.1% |
| CC(=O)OCC(=O)O[C@@H]1C[C@]2(C(C)C)O[C@@]1(C)[C@@H]1CC[C@@H](C)[C@H]1[C@@H]2OC(=O)/C=C/c1ccccc1 | 82.6% |
| O=C1c2cc([N+](=O)[O-])ccc2-c2cc(Cl)c(NC(=O)C(F)(F)F)cc21 | 75.6% |
| COc1cc(-c2cc3ncccc3c3nc(OCCN(C)C)c4cccnc4c23)cc(OC)c1OC | 36.9% |
| O=C(COc1cccc(/C=C2\Oc3ccc4ccccc4c3C2=O)c1)c1ccc(Cl)cc1 | 107% |
| N#Cc1c(Nc2ccc(F)cc2)n[nH]c1-c1cccs1 | 95.3% |
| COc1nc2c(cc1S(=O)(=O)c1ccccc1)CCc1c-2cnn1-c1ccc(Cl)cc1 | 90.5% |
| CCC(=O)Oc1c(C)cc(O)c2ccccc12 | 68.8% |
| CCOC(=O)C1=C(C)NC(=O)NC1c1cccs1 (configuration not stated) | 60.5% |
| CCCCCCCCCCCCCC[n+]1cccc(C(N)=O)c1 | -55.9% (active) |
| CCCCN(CCCC)CCC(=O)c1ccc(OC)c2ccccc12 | 81.1% |
| COc1ccc(N2CCN(CC(=O)N3CCN(c4nnc(-c5ccc(Cl)cc5)c(-c5ccc(Cl)cc5)n4)CC3)CC2)cc1 | -19.9% (active) |
| C=CCOc1ccc(/C=C2\SC(=S)N(CCc3ccc(O)cc3)C2=O)cc1 | 38.9% |
| Cc1cccc[n+]1C1c2ccccc2-c2ccccc21 | 92% |
| CCOC(=O)c1ccc(-c2ccc3cc(OC)ccc3c2)nc1C | 91.2% |
| N#Cc1nc(-c2ccc(Cl)cc2)oc1S(=O)(=O)N1CCN(c2ccc(F)cc2)CC1 | 66.3% |
| CCCCCCCCCCCC1=NC(C)(C)CN1CC(C)O (configuration not stated) | -15.1% (active) |
| CC(=O)Oc1ccc(N2C(=O)C(Cl)=C(Nc3cccc(C(F)(F)F)c3)C2=O)cc1 | 96.5% |
| COc1ccc(/C=N/NC(=O)Cn2c(-c3ccc(S(C)(=O)=O)cc3)nc3ccccc32)cc1 | 161% |
| COc1ccc(C(c2cc(OC)c(OC)c(OC)c2)N2CCCC2)cc1 (configuration not stated) | 35.5% |
